According to PubChem BioAssay (Tox21):
Results filed as inconclusive are left out. A call without a number means that no potency is given here. Unmarked numbers belong to inactive results. The source made the active and inactive calls. Calls follow the shape of the dose curve; as a rule, active = well fitted cell-killing curve with a large enough effect in the repeat runs; inconclusive = weak or mixed curves, or effect the other way; inactive = flat fitted curve, though single readings scatter.

Experiment: cAMP Responsive Elements (CRE) small molecule agonists, cell-based qHTS assay: qHTS cell viability counter screen (AID 2060914); also: nearly all actives have a fitted effect of over 50% in size
Conditions: CRE-bla HEK293T viability, CellTiter-Glo luminescence, 5 h; series mostly up to 92.4 µM
How it was run: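 Luminescence read-out (CellTiter-Glo, 30 min RT) of ATP-based viability in CRE-bla HEK 293T cells, run in the same wells as the β-lactamase reporter assay after 3 h compound treatment at 37 °C.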
Potency is read from the fitted curve at half-maximal effect.

Row | SMILES | Potency | activity change, negative = cytotoxicity
1 | CC1COC(=O)O1 (stereo not given) | inactive | –
2 | CCCCC(CC)COC(=O)/C=C\C(=O)OCC(CC)CCCC (stereo not given) | inactive | –
3 | CC(=O)O[C@@H]1C(=O)O[C@@H]2[C@H]1OC(=O)[C@@H]2OC(C)=O | inactive | –
4 | Nc1cc(C(Cl)=C(Cl)Cl)c(S(N)(=O)=O)cc1S(N)(=O)=O | inactive | –
5 | CCCCCCc1ccc(N)cc1 | inactive | –
6 | CC(=O)O[C@H]1C[C@@H]2CC[C@@H]3[C@H](CC[C@@]4(C)[C@H]3C[C@H]([N+]3(C)CCCCC3)[C@@H]4OC(C)=O)[C@@]2(C)C[C@@H]1N1CCCCC1 | inactive | –
7 | C[N+](C)(CCOc1ccccc1)Cc1cccs1 | inactive | –
8 | NC(=S)N/N=C/c1cccnc1 | inactive | –
9 | CCc1cc(SCc2sc(-c3ccc(C(F)(F)F)cc3)nc2CN2CCN(c3ccc(OC)cc3)CC2)ccc1OCC(=O)O | 61.1 µM (active) | –
10 | CCCN1C[C@H](CSC)C[C@@H]2c3cccc4[nH]cc(c34)C[C@H]21 | inactive | –
11 | Cc1cc(Cl)c(C)cc1Cl | inactive | –
12 | CN(C(=O)C(Cl)Cl)c1ccc(OC(=O)c2ccco2)cc1 | inactive | –
13 | [Cl][Pt-2]([Cl])([Cl])[Cl] | inactive | –
14 | Clc1ccc(C(Cn2ccnc2)OCc2ccsc2Cl)c(Cl)c1 (stereo not given) | inactive | –
15 | CCCOC(=O)c1cc(O)c(O)c(O)c1 | inactive | –
16 | N#C/C(=C1\SCC(c2ccccc2Cl)S1)n1ccnc1 (stereo not given) | inactive | –
17 | NCC1CCCC(CN)C1 (stereo not given) | inactive | –
18 | Cc1ccc2oc(=O)ccc2c1 | inactive | –
19 | CCN(CC)CCNC(=O)c1cc(Cl)c(N)cc1OC | inactive | –
20 | CCCC(=O)OCCC(C)CCC=C(C)C (stereo not given) | inactive | –

Row | SMILES | Potency | activity change, negative = cytotoxicity
21 | N=c1nc(N2CCCCC2)cc(N)n1O | inactive | –
22 | Cc1cnccn1 | inactive | –
23 | CCCN1C=CN(C)C1 | inactive | –
24 | OCCOCCN1CCN(C2=Nc3ccccc3Sc3ccccc32)CC1 | inactive | –
25 | CC1(C)C(=O)N(CO)C(=O)N1CO | inactive | –
26 | O=C(/C=C/c1ccccc1)OCCc1ccccc1 | inactive | –
27 | C=C(C)C(=O)OCCCC | inactive | –
28 | O=C(NCCc1c[nH]c2ccccc12)c1cccnc1 | inactive | –
29 | CCC(=O)c1c(O)cc(O)cc1O | inactive | –
30 | Cc1cn([C@H]2C[C@H](F)[C@@H](CO)O2)c(=O)[nH]c1=O | inactive | –
31 | C=COCCCC | inactive | –
32 | Cc1ccc(S)cc1 | inactive | –
33 | NCCS | inactive | –
34 | CCC(Cl)CC(Cl)C(Cl)C(Cl)C(Cl)C(C)Cl (stereo not given) | – | -0.221% [at 18.9 µM]
35 | COC(=O)C(C)O (stereo not given) | inactive | –
36 | CCCCCCOCCO | inactive | –
37 | Cc1cccc(C)c1OCC(C)N (stereo not given) | inactive | –
38 | CC[C@H](NC(=O)c1cc(F)ccc1NS(=O)(=O)c1cccc2cccnc12)c1ccccc1 | inactive | –
39 | ON=C1CCCCC1 | inactive | –
40 | O=C1OCCO1 | inactive | –
